Inconclusive results are not listed. Calls of active or inactive are those of the source. The call rests on the fitted dose curve; in most records, active means well fitted curve in the direction sought with a large enough effect; inconclusive means small, poorly fitted or top-dose-only effect, or another doubt; inactive means no such curve, though single readings can be large; an effect the other way counts as inactive or inconclusive.
Experiments:
[1] = NS1 protein of Zika virus - qHTS assay to identify small molecule inhibitors in human HEK 293 cells (AID 1347053); further: series mostly up to about 46 µM; nearly all actives have a fitted effect of over 55% in size
Procedure, shortened: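 HEK 293 cells, seeded 20 h at 37 C, were pretreated with compound 1 h, then infected with ZIKV MR766 (MOI = 0.5) for 24 h. NS1 was read by TR-FRET with two anti-NS1 antibodies, normalized to uninfected and infected wells.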

[2] = qHTS of pediatric cancer cell lines to identify multiple opportunities for drug repurposing: Primary screen for TC32 cells (AID 1347089); further: nearly all actives have a fitted effect of over 60% in size
Procedure, shortened: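 Luminescent CellTiter-Glo read-out of metabolically active TC32 cells after 48 h compound exposure. Primary: MIPE 11-point, 0.78 nM–46 µM; NPC 8-point, 0.59 nM–46 µM. Confirmatory: 11-point dilutions.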

[3] = qHTS of pediatric cancer cell lines to identify multiple opportunities for drug repurposing: Primary screen for DAOY cells (AID 1347090); further: series mostly up to about 46 µM; nearly all actives have a fitted effect of over 55% in size
Procedure, shortened: (§1)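 Eight- or eleven-point concentration series, 48 h treatment at 37 degrees C in growth media; readout CellTiter-Glo luminescence. Potency and efficacy were taken from the concentration-response curves.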

[4] = qHTS of pediatric cancer cell lines to identify multiple opportunities for drug repurposing: Primary screen for SJ-GBM2 cells (AID 1347091)
Procedure, shortened: as §1

[5] = qHTS of pediatric cancer cell lines to identify multiple opportunities for drug repurposing: Primary screen for A673 cells (AID 1347092); further: nearly all actives have a fitted effect of over 45% in size
Procedure, shortened: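 A673 cells (500-1,000 cells/well in growth media) were pre-incubated 5 h at 37 degrees C, then exposed to compounds for 48 h. Viability was read as CellTiter-Glo luminescence; concentration-response curves came directly from the primary screen.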

[6] = qHTS of pediatric cancer cell lines to identify multiple opportunities for drug repurposing: Primary screen for SK-N-MC cells (AID 1347093); further: series mostly up to about 46 µM
Procedure, shortened: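 Metabolically active cells were quantified by ATP-dependent luminescence (CellTiter-Glo, 15 min at room temperature) following 48 h treatment. Cells had been plated at 500-1,000 per well and settled for 5 h beforehand.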

[7] = qHTS of pediatric cancer cell lines to identify multiple opportunities for drug repurposing: Primary screen for BT-37 cells (AID 1347094); further: series mostly up to about 57 µM
Procedure, shortened: (§2)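 CRCs from 8- or 11-point titrations (lowest final 0.59 nM NPC, 0.78 nM MIPE). Cell viability: CellTiter-Glo after 48 h incubation, 15 min room-temperature development, luminescence imaging.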

[8] = qHTS of pediatric cancer cell lines to identify multiple opportunities for drug repurposing: Primary screen for U-2 OS cells (AID 1347096); further: nearly all actives have a fitted effect of over 50% in size
Procedure, shortened: (§3)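 Cells (500-1,000/well) in growth media were settled 5 h at 37 degrees C, then given compounds for 48 h. Viability was read as CellTiter-Glo luminescence. Primary runs used MIPE at 11 points (0.78 nM-46 µM) and NPC at 8 points (0.59 nM-46 µM); follow-ups used 11 points.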

[9] = qHTS of pediatric cancer cell lines to identify multiple opportunities for drug repurposing: Primary screen for Saos-2 cells (AID 1347097); further: nearly all actives have a fitted effect of over 40% in size
Procedure, shortened: as §2

[10] = qHTS of pediatric cancer cell lines to identify multiple opportunities for drug repurposing: Primary screen for SK-N-SH cells (AID 1347098);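 further: DMSO served as neutral control and bortezomib at 2.3 µM as positive control; nearly all actives have a fitted effect of over 65% in size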
Procedure, shortened: (§4)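 Cells (500-1,000/well) rested 5 h, then received compounds for 48 h; metabolically active cells were measured by CellTiter-Glo luminescence. Final concentrations spanned up to 46 µM (MIPE, 11-point) or 0.59 nM-46 µM (NPC, 8-point) in primary screens, 11-point in follow-ups.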

[11] = qHTS of pediatric cancer cell lines to identify multiple opportunities for drug repurposing: Primary screen for NB1643 cells (AID 1347099); further: nearly all actives have a fitted effect of over 50% in size
Procedure, shortened: as §2

[12] = qHTS of pediatric cancer cell lines to identify multiple opportunities for drug repurposing: Primary screen for LAN-5 cells (AID 1347100)
Procedure, shortened: as §3

[13] = qHTS of pediatric cancer cell lines to identify multiple opportunities for drug repurposing: Primary screen for BT-12 cells (AID 1347101); further: nearly all actives have a fitted effect of over 25% in size
Procedure, shortened: as §4

[14] = qHTS of pediatric cancer cell lines to identify multiple opportunities for drug repurposing: Primary screen for OHS-50 cells (AID 1347103); further: nearly all actives have a fitted effect of over 40% in size
Procedure, shortened: as §4

[15] = qHTS of pediatric cancer cell lines to identify multiple opportunities for drug repurposing: Primary screen for RD cells (AID 1347104); further: nearly all actives have a fitted effect of over 55% in size
Procedure, shortened: as §2

[16] = qHTS of pediatric cancer cell lines to identify multiple opportunities for drug repurposing: Primary screen for MG 63 (6-TG R) cells (AID 1347105); further: nearly all actives have a fitted effect of over 50% in size
Procedure, shortened: as §2

[17] = qHTS of pediatric cancer cell lines to identify multiple opportunities for drug repurposing: Primary screen for control Hh wild type fibroblast cells (AID 1347106);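 further: series mostly up to about 46 µM; a drop in luminescence marks cytotoxicity and a rise apparent proliferation; nearly all actives have a fitted effect of over 55% in size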
Procedure, shortened: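 Viability after 48 h compound treatment at 37C, 500-1,000 cells/well, read as ATP luminescence with CellTiter-Glo. Primary screens used 11-point (MIPE, 0.78 nM-46 µM) or 8-point (NPC, 0.59 nM-46 µM) final concentrations; follow-up screens used 11-point dilutions.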

[18] = qHTS of pediatric cancer cell lines to identify multiple opportunities for drug repurposing: Primary screen for Rh30 cells (AID 1347107); further: series mostly up to about 46 µM; nearly all actives have a fitted effect of over 75% in size
Procedure, shortened: as §3

[19] = qHTS of pediatric cancer cell lines to identify multiple opportunities for drug repurposing: Primary screen for NB-EBc1 cells (AID 1347095)
Procedure, shortened: as §2

[20] = qHTS of pediatric cancer cell lines to identify multiple opportunities for drug repurposing: Primary screen for Rh18 cells (AID 1347102); further: nearly all actives have a fitted effect of over 65% in size
Procedure, shortened: as §3

Measured: Potency

CC(=O)[C@@]1(O)CC[C@H]2[C@@H]3C[C@H](C)C4=CC(=O)C=C[C@]4(C)[C@@]3(F)[C@@H](O)C[C@@]21C
not listed: [19] | [20]
inactive: all other assays above

CCOc1ccccc1O[C@H](c1ccccc1)[C@H]1CNCCO1
not listed: [10] | [14]
inactive: all other assays above

CCOc1ccc(C(=O)OCCN(CC)CC)cc1
not listed: [19]
inactive: all other assays above

O=C(CCBr)N1CCN(C(=O)CCBr)CC1
not listed: [10] | [13] | [16] | [19]
inactive: all other assays above

CCCCOC(=O)c1ccc(N)cc1
not listed: [13] | [14] | [15] | [19]
inactive: all other assays above

O=C(O)CNC(=O)c1ccccc1I
not listed: [14] | [19]
inactive: all other assays above

C=CCSCC1Nc2cc(Cl)c(S(N)(=O)=O)cc2S(=O)(=O)N1 (stereo unspecified)
not listed: [19]
inactive: all other assays above

NCc1ccc(S(N)(=O)=O)cc1
not listed: [9]
inactive: all other assays above

CCOC(=O)OC(C)OC(=O)[C@@H]1N2C(=O)[C@@H](NC(=O)[C@H](N)c3ccccc3)[C@H]2SC1(C)C (stereo partly specified)
not listed: [16] | [19]
inactive: all other assays above

O=C(O)CCC(=O)O
not listed: [10]
inactive: all other assays above

COC(=O)c1ccccc1C(=O)c1ccc(OCCN2CCCCC2)cc1
not listed: [11] | [19]
inactive: all other assays above

O=c1[nH]c(=O)c2ccccc2o1
not listed: [19]
inactive: all other assays above

CCN(CC)S(=O)(=O)c1ccc(C(=O)O)cc1
not listed: [19]
inactive: all other assays above

CCCCCCCCCCCCCCCCN
not listed: [19]
inactive: all other assays above

Cc1c(NC(C)C)c(=O)n(-c2ccccc2)n1C
not listed: [9] | [16]
inactive: all other assays above

COC(=O)N/N=C/c1c[n+]([O-])c2ccccc2[n+]1[O-]
not listed: [10]
inactive: all other assays above

C[C@@H]1O[C@@H](OC[C@H]2O[C@@H](Oc3c(-c4ccc(O)c(O)c4)oc4cc(O)cc(O)c4c3=O)[C@H](O)[C@@H](O)[C@@H]2O)[C@H](O)[C@H](O)[C@H]1O
not listed: [19] | [20]
inactive: all other assays above

O=C(O)CCCc1ccccc1
not listed: [19]
inactive: all other assays above

C[C@@H](c1ncncc1F)C(O)(Cn1cncn1)c1ccc(F)cc1F (stereo partly specified)
not listed: [19]
inactive: all other assays above

C[N+](C)(C)CC(O)CC(=O)[O-] (stereo unspecified)
not listed: [9] | [20]
inactive: all other assays above

Nc1ncnc2c1ncn2[C@@H]1O[C@H](COP(=O)(O)O)[C@@H](O)[C@H]1O
not listed: [9]
inactive: all other assays above

OC(CCN1CCCC1)(c1ccccc1)C1CCCCC1 (stereo unspecified)
not listed: [9] | [11] | [14] | [15] | [20]
inactive: all other assays above

Cc1cc(OI)c(C(C)C)cc1-c1cc(C(C)C)c(OI)cc1C
not listed: [13] | [19]
inactive: all other assays above

Cn1cc(C(=O)[C@@H]2CCc3nc[nH]c3C2)c2ccccc21
not listed: [10] | [14]
inactive: all other assays above

CCC(C)(CN(C)C)OC(=O)c1ccccc1 (stereo unspecified)
not listed: [9]
inactive: all other assays above

CN1C(C)(C)CCCC1(C)C
not listed: [10] | [13] | [17]
inactive: all other assays above

O=C(O)c1ccccc1C(=O)Nc1ccc(S(=O)(=O)Nc2nccs2)cc1
not listed: [6] | [7] | [11]
inactive: all other assays above

CC(C)(C)NCC(O)COc1cccc2c1CCC(=O)N2 (stereo unspecified)
not listed: [7] | [20]
inactive: all other assays above

CN1CCCN=C1COC(=O)C(O)(c1ccccc1)C1CCCCC1 (stereo unspecified)
not listed: [7] | [13] | [15]
inactive: all other assays above

CCCCCCCCCCCCCCCCCCO
not listed: [7] | [14] | [19]
inactive: all other assays above

CCS(=O)(=O)CCn1c([N+](=O)[O-])cnc1C
not listed: [7] | [20]
inactive: all other assays above

Cc1cc(=O)[nH]c(=S)[nH]1
not listed: [9] | [11] | [19]
inactive: all other assays above

— PubChem BioAssay (NCATS)
